Experimental data from PubChem BioAssay (Tox21).
“And” between values parts separate entries of the source, which are not always exact repeats. Identical values can stand only once. Inconclusive results are not listed. Where a structure was tested more than once in an assay, its records may differ in their call. The source made the active and inactive calls. Unless noted, calls follow the shape of the full dose curve.

Columns and labels:
[1] = Nuclear factor erythroid 2-related factor 2/antioxidant responsive element (Nrf2/ARE) small molecule agonists: luciferase reporter gene qHTS assay in human keratinocytes (AID 1919969); settings: KeratinoSens HaCaT ARE-luciferase, luminescence, 24 h; series mostly up to 92.4 µM; also: nearly all actives have a fitted effect of over 35% in size; also: potency is read from the fitted curve at half-maximal effect
[2] = target: Gonadotropin-releasing hormone receptor (Homo sapiens) (UniProt P30968); experiment: Human gonadotropin-releasing hormone receptor (GnRHR) small molecule agonists, calcium flux assay in GnRHR-HEK293 cells (AID 1920063); settings: calcium flux fluorescence, agonist mode; series mostly up to 57.6 µM; also: nearly all actives have a fitted effect of over 35% in size
Summary of the method: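 Intracellular calcium rise is the read-out: engineered human GnRHR HEK293 cells, dye-loaded, are exposed to DMSO-dissolved compounds and fluorescence at Ex/Em 480/540 is tracked for 3 min.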

[3] = target: KiSS-1 receptor (Homo sapiens) (UniProt Q969F8); experiment: Human kisspeptin (KISS1R) small molecule agonists, calcium flux assay in KISS1R-HEK293 cells (AID 1920064; active = well fitted activation curve with a large enough effect in the repeat runs); settings: KISS1R-HEK293, calcium flux fluorescence, agonist; series mostly up to 76.8 µM
Summary of the method: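 Concentration-response testing used 15 concentrations in triplicate on human KISS1R-expressing HEK293 cells. Calcium-dependent fluorescence (Ex/Em 480/540) was followed kinetically for 3 min after compound transfer.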

[4] = G protein-coupled receptor (GPCR) small molecule agonists, calcium flux assay: HEK293 wild type cell line counter screen (AID 1920065); settings: HEK293 WT calcium flux, fluorescence, agonist mode; series mostly up to 57.6 µM
Summary of the method: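 Fluorescence intensity signals activation. After overnight (18 h) culture and a 1 h calcium dye load at 37 C, compounds are added by pin tool and the plate read at 480/540 nm for 3 min in 1 s steps.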

[5] = p53 small molecule agonists, cell-based qHTS assay with human liver microsomes (AID 1963577); settings: HCT-116 p53RE-bla with human liver microsomes, ratio, 16 h; series mostly up to 66 µM;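 also: p53 response element beta-lactamase reporter cells with liver microsomes plus NADPH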
Summary of the method: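 HLM-supplemented p53RE-bla reporter assay: 16 h compound exposure at 37 C, microsomes and NADPH each 0.5 mg/mL final, read by fluorescence intensity.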

[6] = p53 small molecule agonists, cell-based qHTS assay with rat liver microsomes (AID 1963578); settings: HCT-116 p53RE-bla, beta-lactamase ratio, 16 h; series mostly up to 66 µM
Summary of the method: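 Quantitative HTS of the Tox21 10K library: p53RE-bla cells, rat liver microsomes plus NADPH at 0.5 mg/mL final each, 16 h at 37 C, beta-lactamase fluorescence detection.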

[7] = p53 small molecule agonists, cell-based qHTS assay with human liver microsomes: qHTS cell viability counter screen (AID 1963579); settings: p53RE-bla HCT-116 viability, ATP luminescence, 16 h, HLM; series mostly up to 66 µM; also: nearly all actives have a fitted effect of over 45% in size
Summary of the method: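 Viability of p53RE-bla cells is measured as CellTiter-Glo luminescence following a 16 h, 37 C incubation with compound, liver microsomes from human donors and NADPH.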

[8] = p53 small molecule agonists, cell-based qHTS assay with rat liver microsomes: qHTS cell viability counter screen (AID 1963580); settings: p53RE-bla HCT-116 + rat microsomes, ATP viability, 16 h; series mostly up to 66 µM; also: nearly all actives have a fitted effect of over 45% in size
Summary of the method: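 Cytotoxicity counter screen: intracellular ATP read by CellTiter-Glo luminescence in the p53 reporter wells. HCT-116 p53RE-bla cells were treated for 16 h at 37 C alongside rat liver microsomes and NADPH, each 0.5 mg/mL final.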

[9] = p53 small molecule agonists, cell-based qHTS assay: qHTS cell viability counter screen (AID 1963581); settings: p53RE-bla HCT-116 viability, ATP luminescence, 16 h; series mostly up to 66 µM; also: nearly all actives have a fitted effect of over 45% in size; also: potency is read from the fitted curve at half-maximal effect
Summary of the method: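 Luminescence from CellTiter-Glo, reflecting ATP content, serves as the cytotoxicity measure; it is taken after the 2 h reporter substrate step in HCT-116 p53RE-bla cells dosed for 16 h at 37 C.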

[10] = target: 5-hydroxytryptamine receptor 2A (Homo sapiens) (UniProt P28223); experiment: 5-hydroxytryptamine receptor 2A (HTR2A) small molecule antagonists, cell-based qHTS assay (AID 1963586); settings: HTR2A-CHO cells, DOI-induced calcium flux, fluorescence; series mostly up to 61.5 µM; also: nearly all actives have a fitted effect of over 45% in size; also: potency is read from the fitted curve at half-maximal effect
Summary of the method: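 CHO cells stably expressing human HTR2A were plated for 18 h at 37 C, then loaded with calcium dye for 1 h. Compounds were preincubated 5 min at room temperature before DOI (4 nM solution) was added. Kinetic fluorescence was read for 3 min.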

[11] = target: 5-hydroxytryptamine receptor 2A (Homo sapiens) (UniProt P28223); experiment: 5-hydroxytryptamine receptor 2A (HTR2A) small molecule agonists, cell-based qHTS assay (AID 1963587); settings: HTR2A-CHO cells, calcium flux fluorescence, agonist mode; series mostly up to 76.8 µM; also: nearly all actives have a fitted effect of over 30% in size
Summary of the method: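 Kinetic calcium-flux fluorescence (2 min, 1 sec intervals) after compound addition in agonist mode. HTR2A-CHO cells were cultured 18 h, then dye-loaded 1 h at 37 C.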

[12] = target: Muscarinic acetylcholine receptor M1 (Homo sapiens) (UniProt P11229); experiment: Cholinergic receptor muscarinic 1 (CHRM1) small molecule antagonists, cell-based qHTS assay (AID 1963588); settings: CHRM1-CHO antagonist mode, calcium flux fluorescence; series mostly up to 61.5 µM; also: nearly all actives have a fitted effect of over 40% in size; also: potency is read from the fitted curve at half-maximal effect
Summary of the method: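 Compounds were tested at 15 concentrations in three independent runs. Dye-loaded CHRM1-CHO cells were exposed 5 min at room temperature before stimulation by acetylcholine added at 50nM. Intracellular calcium was read kinetically on FDSS for 3 min.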

[13] = target: Muscarinic acetylcholine receptor M1 (Homo sapiens) (UniProt P11229); experiment: Cholinergic receptor muscarinic 1 (CHRM1) small molecule agonists, cell-based qHTS assay (AID 1963589); settings: CHRM1-CHO cells, agonist mode, calcium flux fluorescence; series mostly up to 76.8 µM; also: nearly all actives have a fitted effect of over 35% in size
Summary of the method: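 Fluorescent calcium dye reports M1 activation in stably transfected CHO cells. Compounds, 15 concentrations, added after 1 h dye loading at 37 C; kinetic reading at 1 sec intervals.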

[14] = cAMP Responsive Elements (CRE) small molecule antagonists, cell-based qHTS assay (AID 1963591; active = well fitted inhibition curve with a large enough effect in the signal ratio in the repeat runs, not every such curve was filed as active; the % refers to the signal ratio; also: potency is read from the fitted curve at half-maximal effect); settings: CRE-bla HEK293T, beta-lactamase FRET ratio; series mostly up to 92.4 µM
Summary of the method: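 Stimulation used NKH477 at a final 0.25 uM for 3 h in compound-treated CRE-bla HEK293T cells, seeded 18 h beforehand. Reporter activity was measured with LiveBLAzer B/G FRET substrate after 2 h at room temperature.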

[15] = target: Beta-2 adrenergic receptor (Homo sapiens) (UniProt P07550); experiment: Adrenergic beta2 receptor (ADRB2) small molecule antagonists, cell-based qHTS assay (AID 1963592); settings: CHO-ADRB2 cells, isoproterenol-stimulated cAMP HTRF ratio, 0.5 h; series mostly up to 92.4 µM; also: nearly all actives have a fitted effect of over 50% in size
Summary of the method: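 Assay format: CHO-ADRB2 cells, 18-20hr seeding at 37C/5% CO2, then compound plus 1nM isoproterenol agonist mix for 0.5hr RT. Homogeneous time-resolved fluorescence cAMP detection after 1hr, expressed as 665/615 nm ratio.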

[16] = target: Beta-2 adrenergic receptor (Homo sapiens) (UniProt P07550); experiment: Adrenergic beta2 receptor (ADRB2) small molecule agonists, cell-based qHTS assay (AID 1963593); settings: CHO-ADRB2 cells, cAMP HTRF, 30 min; series mostly up to 92.4 µM;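 also: CHO cells stably overexpressing human ADRB2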
Summary of the method: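 CHO cells stably over-expressing ADRB2 were plated overnight at 37C, then dosed with compounds plus a stimulation mix containing 100uM IBMX and 25uM Ro-20-1724 for 0.5hr at room temperature. cAMP was measured by HTRF competition, 1hr.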

[17] = target: D(2) dopamine receptor (Homo sapiens) (UniProt P14416); experiment: Dopamine D2 receptor (DRD2) small molecule agonists, cell-based qHTS assay (AID 1963594); settings: HEK293-DRD2 cAMP HTRF, agonist mode, 30 min; series mostly up to 92.4 µM; also: nearly all actives have a fitted effect of over 35% in size; also: potency is read from the fitted curve at half-maximal effect
Summary of the method: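 cAMP accumulation in DRD2-HEK293 cells measured by HTRF after 1 h detection; compounds added 10 min before NKH477 (200nM […]) forskolin-analogue stimulation, 30 min at room temperature, with Ro20-1724 present at 0.1 mM final.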

[18] = target: D(2) dopamine receptor (Homo sapiens) (UniProt P14416); experiment: Dopamine D2 receptor (DRD2) small molecule antagonists, cell-based qHTS assay (AID 1963595; active = well fitted inhibition curve with a large enough effect in the signal ratio in the repeat runs, with a control signal flat; the % refers to the signal ratio); settings: HEK293-DRD2 cAMP HTRF antagonist mode; series mostly up to 92.4 µM
Summary of the method: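 Stable D2 receptor HEK293 line, 24 h after seeding. Compound preincubated 10 min, then quinpirole (12 nM) with forskolin analogue NKH477 (200 nM), 30 min, room temperature. Detection by time-resolved FRET of cAMP.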

[19] = p53 small molecule agonists, cell-based qHTS assay (AID 1963582; active = well fitted activation curve with a large enough effect in the signal ratio in the repeat runs, not every such curve was filed as active; the % refers to the signal ratio); settings: HCT-116 p53RE-bla reporter, beta-lactamase FRET ratio, 16 h; series mostly up to 66 µM
Summary of the method: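 After plating, p53RE-bla cells sat 5 h in the incubator; compounds or DMSO vehicle were pinned in; a 16 h incubation at 37 C followed; FRET substrate was added and, 2 h later at RT, fluorescence was measured.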

[20] = cAMP Responsive Elements (CRE) small molecule agonists, cell-based qHTS assay (AID 1963590); settings: CRE-bla HEK293T, beta-lactamase FRET ratio, 3 h; series mostly up to 92.4 µM
Summary of the method: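 Compound exposure lasted 3 h at 37 C/5% CO2 in CRE-bla HEK 293T cells grown in assay medium with 10% dialyzed FBS and 25 mM HEPES. Reporter signal came from LiveBLAzer B/G FRET substrate, 2 h, room temperature.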

Measured: Potency

Sequence of 5-hydroxytryptamine receptor 2A (Homo sapiens) (P28223 whole entry, looked up): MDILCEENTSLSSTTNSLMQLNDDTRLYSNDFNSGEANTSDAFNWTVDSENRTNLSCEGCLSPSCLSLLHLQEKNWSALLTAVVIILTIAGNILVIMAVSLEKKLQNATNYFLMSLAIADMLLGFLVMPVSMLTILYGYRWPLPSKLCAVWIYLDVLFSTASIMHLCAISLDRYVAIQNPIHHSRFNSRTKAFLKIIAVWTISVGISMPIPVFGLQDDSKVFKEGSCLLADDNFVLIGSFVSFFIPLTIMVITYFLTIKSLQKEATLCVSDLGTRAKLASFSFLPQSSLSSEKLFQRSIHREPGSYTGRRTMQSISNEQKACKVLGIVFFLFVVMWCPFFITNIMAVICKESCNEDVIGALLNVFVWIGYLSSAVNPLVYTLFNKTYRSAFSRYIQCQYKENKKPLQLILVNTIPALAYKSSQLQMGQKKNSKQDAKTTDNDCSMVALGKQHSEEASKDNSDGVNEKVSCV
Sequence of D(2) dopamine receptor (Homo sapiens) (P14416 whole entry, looked up): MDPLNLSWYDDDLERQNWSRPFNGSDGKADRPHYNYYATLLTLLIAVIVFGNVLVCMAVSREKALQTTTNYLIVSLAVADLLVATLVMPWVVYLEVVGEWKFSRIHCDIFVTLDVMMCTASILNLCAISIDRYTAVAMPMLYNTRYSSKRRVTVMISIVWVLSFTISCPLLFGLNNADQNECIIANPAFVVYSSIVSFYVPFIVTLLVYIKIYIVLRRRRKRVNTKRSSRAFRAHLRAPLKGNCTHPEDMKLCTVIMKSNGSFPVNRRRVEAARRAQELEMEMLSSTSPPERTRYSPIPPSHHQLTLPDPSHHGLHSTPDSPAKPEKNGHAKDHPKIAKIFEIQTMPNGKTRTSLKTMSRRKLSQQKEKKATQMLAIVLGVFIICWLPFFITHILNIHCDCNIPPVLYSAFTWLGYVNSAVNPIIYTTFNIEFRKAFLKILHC
Sequence of Gonadotropin-releasing hormone receptor (Homo sapiens) (P30968 whole entry, looked up): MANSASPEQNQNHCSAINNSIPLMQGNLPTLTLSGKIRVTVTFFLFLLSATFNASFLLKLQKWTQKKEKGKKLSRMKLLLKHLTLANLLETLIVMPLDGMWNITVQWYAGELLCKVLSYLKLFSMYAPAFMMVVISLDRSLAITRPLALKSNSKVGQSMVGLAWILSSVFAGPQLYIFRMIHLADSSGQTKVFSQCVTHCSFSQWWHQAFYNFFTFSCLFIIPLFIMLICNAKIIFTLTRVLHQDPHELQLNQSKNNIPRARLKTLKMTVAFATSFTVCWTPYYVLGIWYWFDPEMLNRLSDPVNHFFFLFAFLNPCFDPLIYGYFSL
Sequence of Muscarinic acetylcholine receptor M1 (Homo sapiens) (P11229 whole entry, looked up): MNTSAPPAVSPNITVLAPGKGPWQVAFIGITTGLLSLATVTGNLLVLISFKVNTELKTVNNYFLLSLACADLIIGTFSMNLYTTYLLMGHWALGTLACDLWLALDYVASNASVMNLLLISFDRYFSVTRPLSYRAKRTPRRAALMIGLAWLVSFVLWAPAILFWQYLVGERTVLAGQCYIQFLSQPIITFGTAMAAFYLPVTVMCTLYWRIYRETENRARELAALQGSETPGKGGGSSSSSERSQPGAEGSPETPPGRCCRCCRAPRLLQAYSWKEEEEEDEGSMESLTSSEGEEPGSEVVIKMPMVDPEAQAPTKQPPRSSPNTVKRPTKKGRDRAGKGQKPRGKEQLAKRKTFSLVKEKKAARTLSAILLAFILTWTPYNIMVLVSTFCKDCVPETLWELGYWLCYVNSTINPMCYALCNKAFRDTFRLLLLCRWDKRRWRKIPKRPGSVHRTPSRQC
Sequence of Beta-2 adrenergic receptor (Homo sapiens) (P07550 whole entry, looked up): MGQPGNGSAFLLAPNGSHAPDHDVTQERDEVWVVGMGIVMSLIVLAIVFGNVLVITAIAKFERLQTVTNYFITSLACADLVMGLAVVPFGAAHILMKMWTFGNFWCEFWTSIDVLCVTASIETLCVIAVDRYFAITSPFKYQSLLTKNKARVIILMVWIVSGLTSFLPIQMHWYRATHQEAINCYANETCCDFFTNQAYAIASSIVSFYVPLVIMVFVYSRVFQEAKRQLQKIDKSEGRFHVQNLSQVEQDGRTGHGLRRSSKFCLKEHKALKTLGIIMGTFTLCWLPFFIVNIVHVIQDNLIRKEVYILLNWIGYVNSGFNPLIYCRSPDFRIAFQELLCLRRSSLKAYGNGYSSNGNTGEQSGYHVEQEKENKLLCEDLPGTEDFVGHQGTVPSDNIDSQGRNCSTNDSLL
Sequence of KiSS-1 receptor (Homo sapiens) (Q969F8 whole entry, looked up): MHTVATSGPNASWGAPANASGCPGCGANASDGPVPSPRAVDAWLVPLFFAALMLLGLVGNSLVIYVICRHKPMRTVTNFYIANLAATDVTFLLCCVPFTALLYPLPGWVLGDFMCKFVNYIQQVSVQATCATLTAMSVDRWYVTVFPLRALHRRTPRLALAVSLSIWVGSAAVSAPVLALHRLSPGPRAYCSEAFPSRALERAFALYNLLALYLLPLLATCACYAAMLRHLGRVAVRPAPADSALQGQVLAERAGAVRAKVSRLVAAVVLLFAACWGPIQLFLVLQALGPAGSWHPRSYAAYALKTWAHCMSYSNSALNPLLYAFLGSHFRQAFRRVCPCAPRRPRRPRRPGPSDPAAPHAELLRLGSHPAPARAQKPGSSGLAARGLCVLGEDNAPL

CCCC1COC(Cn2cncn2)(c2ccc(Cl)cc2Cl)O1 (configuration not stated)
inactive: [1] | [2] | [3] | [4] | [5] | [6] | [7] | [8] | [9] | [10] | [11] | [12] | [13] | [14] | [15] | [16] | [17] | [18]

Nc1ccc(-c2ccccc2)cc1
active: [1] 13.7 µM
inactive: [3] | [4] | [5] | [6] | [7] | [8] | [9] | [19] | [10] | [11] | [12] | [13] | [20] | [14] | [15] | [18]

CCCCC(CC)COC(=O)Cl (configuration not stated)
inactive: [1] | [2] | [3] | [4] | [7] | [8] | [9] | [10] | [11] | [12] | [13] | [20] | [14] | [17] | [18]

CCCCCCCCCCCCn1cc[n+](C)c1
inactive and 33.7 µM (active): [10]
inactive: [1] | [3] | [4] | [20] | [14] | [15] | [16] | [17] | [18]

Oc1ccc(C(c2ccc(O)cc2)(C(F)(F)F)C(F)(F)F)cc1
active: [10] 37.5 µM
inactive: [1] | [2] | [3] | [4] | [5] | [6] | [13] | [17] | [18]

CCC(C)C(C)(COC(N)=O)COC(N)=O (configuration not stated)
inactive: [1] | [2] | [3] | [4] | [5] | [6] | [7] | [8] | [9] | [19] | [10] | [11] | [12] | [13] | [20] | [14] | [15] | [17] | [18]

CN1C[C@H](C(=O)N[C@]2(C)O[C@@]3(O)[C@@H]4CCCN4C(=O)[C@H](Cc4ccccc4)N3C2=O)C=C2c3cccc4[nH]cc(c34)C[C@H]21
inactive: [1] | [2] | [3] | [4] | [5] | [7] | [8] | [19] | [20] | [16]
active: [14] 48.8 µM | [17] 1.23 µM
1.45 µM (active) and inactive: [9]

CN1CCC(N(Cc2ccccc2)c2ccccc2)CC1
active: [10] 2.59 µM | [12] 0.365 µM
inactive: [1] | [2] | [3] | [4] | [5] | [6] | [7] | [8] | [9] | [19] | [11] | [13] | [20] | [14] | [15] | [17] | [18]

CCN(CC)c1ccccc1
inactive: [1] | [2] | [3] | [4] | [5] | [6] | [7] | [8] | [9] | [19] | [10] | [11] | [12] | [13] | [20] | [14] | [15] | [17] | [18]

Nc1ccc(Cl)cc1
inactive: [2] | [3] | [4] | [5] | [6] | [7] | [8] | [9] | [19] | [11] | [13] | [20] | [14] | [15] | [16] | [17] | [18]

CC(=O)/C=C/c1ccccc1
inactive: [4] | [7] | [8] | [9] | [10] | [11] | [12] | [13] | [20] | [14] | [15] | [16] | [17] | [18]

COS(=O)(=O)c1ccc(C)cc1
inactive: [1] | [2] | [3] | [4] | [5] | [6] | [7] | [8] | [9] | [10] | [11] | [12] | [13] | [14] | [17] | [18]
